Active and inactive are the calls of the source.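 Rule for the calls, unless noted: active = inhibition above 20% together with a positive visual image hit; inconclusive = visual image hit but inhibition not above 20%; inactive = no visual image hit.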
Experiments:
[1] = inhibitors of TNFa-induced NFkB p65 translocation, primary screen, imaging, HUVEC, MLSMR starter and 10KST1 sets (AID 438); conditions: HUVEC TNFa-induced p65 nuclear translocation; cell count: measured here: nuclei count (cytotoxicity indicator), at 2.08 µM; inhibition: at 2 µM, stronger effect = higher value, 0% TNFa-plus-vehicle, 100% no-TNFa wells;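 note: compound added about 3h40 before a 20 min TNFalpha stimulation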;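 for inhibition: signal is the nuclear over cytoplasmic p65 intensity ratio per well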
[2] = reduction of polyQ htt aggregates in cells – imaging, exon1htt(103Q)mCFP cells, high-content imaging, primary screen (AID 483;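 active = visual image review flags a hit and inhibition of aggregation exceeds 20%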;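 note: compound exposure lasted 3 days before fixation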;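 for nuclei count: percent of the per-plate median nuclei count of sample wells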); conditions: exon1htt(103Q)mCFP cell line, aggregate imaging, at 2 µM; inhibition of aggregation: stronger effect = higher value; nuclei count: measured here: cell count, toxicity
[3] = endothelial E-selectin expression blockers – imaging, HUVEC, immunofluorescence, MLSMR starter and 10KST1 sets, primary screen (AID 487;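 active = visually confirmed hit in the image check and inhibition above 20%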;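 for inhibition: signal is fraction of cell area covered by stained E-selectin grains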;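 for nuclei count: 100% = median nuclei count of all wells on the same plate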); conditions: HUVEC TNFalpha-induced E-selectin immunofluorescence imaging, at 2 µM; inhibition: stronger effect = higher value; nuclei count: measured here: cell number, toxicity
[4] = molecular target: Voltage-gated potassium channel subunit beta-2 (Rattus norvegicus) (UniProt P62483); experiment: inhibitors of rat Kvbeta2 reductase activity – biochemical, NADPH fluorescence, primary screen (AID 622;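 active = fluorescence slope higher than the sample average by over 3 SD, cut at about -0.22 in these data, passing the limit was not always enough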;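 note: slope of raw intensity against log time taken from 70 to 1610 s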); conditions: recombinant KvBeta, 4-cyanobenzaldehyde reduction, at 10 µM, stronger effect = higher value
Chain of Voltage-gated potassium channel subunit beta-2 (Rattus norvegicus) (P62483 whole entry, looked up): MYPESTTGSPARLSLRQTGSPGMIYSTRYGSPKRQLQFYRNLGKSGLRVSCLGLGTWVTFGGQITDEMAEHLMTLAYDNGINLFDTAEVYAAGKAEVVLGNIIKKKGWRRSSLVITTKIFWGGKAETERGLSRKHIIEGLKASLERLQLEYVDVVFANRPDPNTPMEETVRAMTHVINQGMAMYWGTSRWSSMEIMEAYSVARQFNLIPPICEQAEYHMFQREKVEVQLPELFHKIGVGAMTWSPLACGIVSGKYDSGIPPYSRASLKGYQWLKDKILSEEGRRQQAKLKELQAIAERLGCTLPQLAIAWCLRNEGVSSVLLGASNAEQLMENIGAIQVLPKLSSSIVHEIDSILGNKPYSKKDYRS

[5] = molecular target: Voltage-gated potassium channel subunit beta-2 (Rattus norvegicus) (UniProt P62483); experiment: enhancers of rat Kvbeta2 NADPH turnover – biochemical, NADPH fluorescence, primary screen (AID 623;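 active = NADPH fluorescence slope more negative than the mean of all samples by about 3 SD, 99.7% confidence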;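 note: fluorescence intensity change per second fitted from 20 to 320 s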); conditions: Recombinant KvBeta, NADPH fluorescence decrease slope, 10 min; at 10 µM; stronger effect = lower value
[6] = molecular target: Alpha-2C adrenergic receptor (Homo sapiens) (UniProt P18825); experiment: compounds altering alpha2C-coupled GIRK flux – cell-based, HEK293 alpha2C/GIRK1/2, thallium flux, primary screen (AID 624;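 active = fluorescence slope after compound addition differing from the mean of all screened samples at 99.7% confidence, in either direction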;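 note: slope of fluorescence ratio to pre-addition baseline per second over 15 to 24 s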); conditions: thallium flux BTC fluorescence, at 10 µM, actives lie on both sides
Chain of Alpha-2C adrenergic receptor (Homo sapiens) (P18825 whole entry, looked up): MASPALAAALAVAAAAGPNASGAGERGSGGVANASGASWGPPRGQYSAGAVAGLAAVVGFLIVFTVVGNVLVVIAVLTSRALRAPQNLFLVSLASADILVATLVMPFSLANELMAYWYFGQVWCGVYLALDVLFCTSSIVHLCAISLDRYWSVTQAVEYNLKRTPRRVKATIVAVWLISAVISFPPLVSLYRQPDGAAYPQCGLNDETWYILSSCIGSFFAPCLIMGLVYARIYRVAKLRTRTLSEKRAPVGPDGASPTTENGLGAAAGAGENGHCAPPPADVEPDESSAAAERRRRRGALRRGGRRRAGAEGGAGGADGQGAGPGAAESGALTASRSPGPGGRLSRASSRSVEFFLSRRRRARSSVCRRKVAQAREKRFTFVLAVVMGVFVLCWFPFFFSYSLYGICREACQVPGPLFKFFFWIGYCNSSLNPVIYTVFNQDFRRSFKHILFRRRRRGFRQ

[7] = blockers of RIG-like receptor reporter activation – cell-based, Sendai virus stimulus, luciferase, 10K MLSCN set, TLR/RLR signaling modifier project, primary screen (AID 602276;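 active = inhibition at or above 50% at 10 µM; inactive = inhibition below 50%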;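 note: firefly luciferase from ISG56 promoter only with Renilla not read in this screen; 0% = Sendai virus plus DMSO and 100% = medium plus DMSO without virus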); conditions: HEK293 RL24 IRF3 luciferase reporter, at 10 µM, stronger effect = higher value
[8] = TLR3 IRF3 reporter activation blockers – cell-based, poly I:C stimulus, luciferase, 10K MLSCN set, primary screen (AID 602277;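 active = inhibition of the reporter signal at or above 50%; inactive = inhibition below 50%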); conditions: HEK293-TLR3 RL24 IRF3 luciferase reporter, at 10 µM, stronger effect = higher value

Compound	cell count [1]	inhibition [1]	inhibition of aggregation [2]	nuclei count [2]	inhibition [3]	nuclei count [3]	fluorescence slope [4]	NADPH fluorescence slope [5]	slope [6]	inhibition [7]	inhibition [8]
CCOC(=O)c1ccc(NC(=O)c2ccc(NS(C)(=O)=O)cc2)cc1	473	-4.3% (inactive)	8.8% (inactive)	95.3%	32.9% (inactive)	95.1%	-0.401 (inactive)	4e-05 (inactive)	0.00834 (inactive)	6.57% (inactive)	11.9% (inactive)
CCn1cc(C(=O)NCCCOC)c(=O)c2cc(S(=O)(=O)N(C)C3CCCCC3)ccc21	559	-15.1% (inactive)	18.2% (inactive)	74.5%	-38.4% (inactive)	100%	-0.678 (inactive)	5.7e-06 (inactive)	0.00665 (inactive)	6.58% (inactive)	28.2% (inactive)
S=c1[nH]nc(Cc2ccccc2)n1Cc1ccco1	769	-8% (inactive)	3% (inactive)	101%	-2.6% (inactive)	102%	-0.499 (inactive)	-7e-05 (inactive)	0.00544 (inactive)	5.02% (inactive)	9.76% (inactive)
Cc1cc(C)nc(N2CCC(C(=O)NC3CCCCCC3)CC2)n1	502	-11.2% (inactive)	25.2% (inactive)	93.6%	19.9% (inactive)	90.5%	-0.508 (inactive)	6.6e-06 (inactive)	0.00535 (inactive)	16.4% (inactive)	16.2% (inactive)
O=C(NCC1CCCO1)C1CCCN(S(=O)(=O)c2cccc3nsnc23)C1 (stereo not drawn)	801	-1.6% (inactive)	30.3% (inactive)	122%	-30.2% (inactive)	114%	-0.434 (inactive)	6e-05 (inactive)	0.00536 (inactive)	0.526% (inactive)	-1.36% (inactive)
O=C(OCCCCN1C(=O)c2ccccc2C1=O)c1n[nH]c2ccccc12	698	8.6% (inactive)	12.4% (inactive)	97%	-164% (inactive)	155%	-0.543 (inactive)	-5.2e-05 (inactive)	0.00475 (inactive)	9.32% (inactive)	-4.95% (inactive)
Cc1ccccc1NC(=O)CSc1nc(N)c(C#N)c(-c2cccs2)c1C#N	440	-0.3% (inactive)	-16.8% (inactive)	110%	-12.2% (inactive)	98.8%	-0.475 (inactive)	-4.8e-05 (inactive)	0.00696 (inactive)	11.6% (inactive)	14.3% (inactive)
CC(=O)N1CCN=C1SCc1c(F)cccc1Cl	509	9.8% (inactive)	-12.4% (inactive)	110%	9.3% (inactive)	93.3%	-0.626 (inactive)	1.8e-05 (inactive)	0.00565 (inactive)	-11.7% (inactive)	4.78% (inactive)
COc1ccc(N2CCN(C(=O)C(C)(C)Oc3ccc(Cl)cc3)CC2)cc1	651	5.8% (inactive)	4.4% (inactive)	96.2%	0% (inactive)	111%	-0.564 (inactive)	-4.3e-05 (inactive)	0.00674 (inactive)	2.83% (inactive)	28.4% (inactive)
C=CCN(C(=O)CNS(=O)(=O)c1ccccc1)C(C(=O)NCCOC)c1ccncc1 (stereo not drawn)	543	-18.3% (inactive)	18.4% (inactive)	93.8%	7.6% (inactive)	80.2%	-0.478 (inactive)	3.8e-06 (inactive)	0.00567 (inactive)	11% (inactive)	5.34% (inactive)
CSc1c(C#N)c(N)c(C#N)c2c1COC(C)(C)C2	723	-2.6% (inactive)	-6.1% (inactive)	83%	-34% (inactive)	103%	-0.501 (inactive)	-4.2e-05 (inactive)	0.00561 (inactive)	17.3% (inactive)	25.5% (inactive)
CC1CCCN(C(=O)CN2C(=O)c3ccccc3C2=O)C1 (stereo not drawn)	432	4.9% (inactive)	15.5% (inactive)	136%	-27.3% (inactive)	102%	-0.272 (inactive)	-3.7e-05 (inactive)	0.00658 (inactive)	14.5% (inactive)	20.6% (inactive)
Cc1cc(C)nc(N(C#N)CC(=O)N2CCC(C(N)=O)CC2)n1	553	-16.4% (inactive)	12.3% (inactive)	98.2%	21.6% (inactive)	98.4%	-0.489 (inactive)	1.8e-05 (inactive)	0.00455 (inactive)	14.2% (inactive)	13.3% (inactive)
COc1ccc(Cc2nc(-c3ccc(NC(=O)c4cccnc4)cc3)no2)cc1	609	9.6% (inactive)	23.4% (inactive)	121%	-45.6% (inactive)	96.3%	-0.6 (inactive)	-5e-05 (inactive)	0.0059 (inactive)	-8.06% (inactive)	-67.3% (inactive)
CCOc1ccc(C2C(C#N)=C(N)Oc3cc(C)n(CCN(C)C)c(=O)c32)cc1OCC (stereo not drawn)	587	-7.4% (inactive)	1.7% (inactive)	98.3%	11.8% (inactive)	93.1%	-0.588 (inactive)	-4.4e-05 (inactive)	0.00685 (inactive)	14.3% (inactive)	38.2% (inactive)
Cc1ccc2[nH]c(=O)c(CN(CCCN3CCOCC3)C(=O)Nc3cccc(Cl)c3)cc2c1	724	21.3% (inactive)	-15.9% (inactive)	89%	8% (inactive)	131%	-0.597 (inactive)	-5.2e-05 (inactive)	0.00418 (inactive)	13.4% (inactive)	4.8% (inactive)
CCC(=O)Nc1c(C#N)c2nc3ccccc3nc2n1-c1ccccc1C	311	-1.9% (inactive)	11.4% (inactive)	83.9%	-20.8% (inactive)	95.9%	-0.0512 (inactive)	7.8e-06 (inactive)	0.00349 (inactive)	12.6% (inactive)	21.8% (inactive)
N#CCCn1ccc(NC(=O)c2ccc(Cl)cc2)n1	444	-6.3% (inactive)	13.4% (inactive)	100%	-23% (inactive)	131%	-0.477 (inactive)	-6.3e-05 (inactive)	0.00607 (inactive)	-18.1% (inactive)	-11.6% (inactive)
CC(C)CC(=O)Nc1ccccc1-c1nnn(CC(=O)N2CCOCC2)n1	739	-6.7% (inactive)	1.9% (inactive)	112%	25.9% (inactive)	106%	-0.497 (inactive)	-6.6e-05 (inactive)	0.00487 (inactive)	7.19% (inactive)	13.9% (inactive)
CC(C)Cn1c(-c2ccc(F)cc2)n[nH]c1=S	390	2.6% (inactive)	-11.3% (inactive)	106%	-69.3% (inactive)	118%	-0.395 (inactive)	-3.7e-05 (inactive)	0.0039 (inactive)	9.62% (inactive)	12.7% (inactive)
Cc1cccc(Cc2nnc(NC(=O)c3cccc(S(=O)(=O)N4CCOCC4)c3)s2)c1	424	-5.5% (inactive)	-0.5% (inactive)	106%	0.9% (inactive)	126%	-0.422 (inactive)	-7.5e-06 (inactive)	0.00421 (inactive)	14.3% (inactive)	30.6% (inactive)
CCOC(=O)Cc1nnc2c(Nc3ccccc3F)nc3nonc3n12	631	-9.1% (inactive)	-25.8% (inactive)	119%	-38.4% (inactive)	142%	-0.582 (inactive)	-7e-06 (inactive)	0.00616 (inactive)	7.74% (inactive)	-15.3% (inactive)
Fc1ccc(-c2csc3nnc(SCc4cccnc4)n23)cc1	376	4.4% (inactive)	-9.6% (inactive)	97.5%	-30% (inactive)	116%	-0.312 (inactive)	-2.7e-05 (inactive)	0.00572 (inactive)	1.55% (inactive)	20.4% (inactive)
O=C(C(c1ccccc1)c1ccccc1)N1CCN(Cc2ccccn2)CC1	357	-7.5% (inactive)	3.4% (inactive)	98.4%	-11.4% (inactive)	107%	-0.369 (inactive)	-1.3e-05 (inactive)	0.00484 (inactive)	5.9% (inactive)	18.2% (inactive)
Cc1nc2ncnn2c(Nc2ccc3c(c2)OCCO3)c1C	233	-9.3% (inactive)	1.4% (inactive)	87.4%	-57.1% (inactive)	97.7%	-0.614 (inactive)	-4.3e-05 (inactive)	0.00442 (inactive)	9.15% (inactive)	-0.101% (inactive)
Cc1ccc(-c2cn3nc(C)c(C)nc3n2)cc1	778	-23.3% (inactive)	-5.7% (inactive)	119%	-35.5% (inactive)	121%	-0.007 (active)	-3.4e-06 (inactive)	0.00494 (inactive)	20% (inactive)	1.39% (inactive)
CCCCN(CC)CCCNC(=O)CS(=O)(=O)Cc1nc(-c2cccc(OC)c2)oc1C	670	-15.1% (inactive)	-1% (inactive)	100%	-24.9% (inactive)	99.7%	-0.354 (inactive)	4e-05 (inactive)	0.00399 (inactive)	2.85% (inactive)	17.9% (inactive)
CCOC(=O)c1[nH]c(C)c(C(=O)NCC2CCCO2)c1C (stereo not drawn)	390	2.8% (inactive)	5.8% (inactive)	103%	-13.6% (inactive)	86.3%	-0.608 (inactive)	-7.6e-06 (inactive)	0.00577 (inactive)	8.72% (inactive)	14.8% (inactive)

From PubChem BioAssay
